{"source": "PubChem BioAssay AID1347416", "about": "(National Center for Advancing Translational Sciences (NCATS), 2020)", "note": "The whole screen tested about 4,100 compounds, of which about 1,600 (39%) were called active. Not shown: some 25% with an inconclusive outcome. The list shows a part of the results. A number with no mark means an inactive call. The call rests on the fitted dose curve; in most records, active means well fitted inhibition curve with a large enough effect; inconclusive means small, poorly fitted or top-dose-only effect; inactive means no such curve, though single readings can be large or run the other way. On the % scale 0 is the no-effect control and ±100 the full control effect; potency means the concentration at half of the fitted maximal effect."}
{"assay": "qHTS Validation assay for Inhibitors of Plasmodium falciparum Dd2 growth in vitro; further: nearly all actives have a fitted effect of over 70% in size", "conditions": "P. falciparum Dd2 in RBCs, SYBR Green growth, 72 h; series mostly up to 28.7 µM; activity change, negative = inhibition: at the top concentration", "outline": "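P. falciparum Dd2-infected red blood cells (2.5% hematocrit, 0.3% parasitemia) grown 72 h at 37 °C under 5% O2 with compounds in a titration, 29 uM to 0.5 nM final. Growth read as SYBR Green-1 fluorescence after ~16 h lysis; artesunate 300 nM as positive control.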"}
{"smiles": "COC(=O)c1ccc(CN2C(=O)[C@@H]3C[C@@H](O)CN3C3(CN(Cc4ccc(F)cc4)C3)C2=O)cc1", "activity change, negative = inhibition": "12.4%"}
{"smiles": "CCN1CCN(Cc2ccc(NC(=O)c3ccc(C)c(NC(=O)C(=O)c4c[nH]c5ccccc45)c3)cc2C(F)(F)F)CC1", "Potency": "1.5 µM (active)"}
{"smiles": "O=c1[nH]c(C2CCCN(Cc3ccc(F)cc3)C2)nn1-c1ccc(Cl)cc1", "note": "(stereo not drawn)", "activity change, negative = inhibition": "-21.6%"}
{"smiles": "COc1ccc(C(=O)N2CCC(n3c(C)cnc3-c3ccccc3)CC2)c(OC)c1", "activity change, negative = inhibition": "-11.3%"}
{"smiles": "CCCC(C)C(=O)Nc1ncc(S(=O)(=O)c2ccc([N+](=O)[O-])cc2)s1", "note": "(stereo not drawn)", "Potency": "5.96 µM (active)"}
{"smiles": "Cc1c(CN2CCN(CC(C)(C)C)C(CCO)C2)[nH]c2ccccc12", "note": "(stereo not drawn)", "Potency": "9.44 µM (active)"}
{"smiles": "O=C(NCc1ccccc1)c1ccccc1OC1CN(Cc2ccc(O)c(F)c2)C1", "Potency": "15 µM (active)"}
{"smiles": "CNC(=O)N1CCc2c(sc3ncnc(N(C)C)c23)C1", "activity change, negative = inhibition": "3.51%"}
{"smiles": "COc1ccc(S(=O)(=O)Nc2ccc(C)n(CC(=O)Nc3ccccc3)c2=O)cc1", "Potency": "2.66 µM (active)"}
{"smiles": "Oc1c(C(Nc2nccs2)c2ccc(C(F)(F)F)cc2)ccc2cccnc12", "note": "(stereo not drawn)", "Potency": "5.31 µM (active)"}
{"smiles": "COc1ccc(CC(=O)NCc2ccccn2)cc1OC", "Potency": "7.5 µM (active)"}
{"smiles": "CCN(CC)C(=O)Cn1c(=O)n(-c2ccc(Cl)cc2)c(=O)c2c3c(sc21)CCCCC3", "activity change, negative = inhibition": "18.7%"}
{"smiles": "O=C(Nc1ccc(F)cc1F)N1CCOc2ccc(CN3CCc4ccccc4C3)cc2C1", "Potency": "16.8 µM (active)"}
{"smiles": "COc1cccc(-c2cc(C(=O)NCC34CCC=C3N(C)C(=O)CC4)[nH]n2)c1", "note": "(stereo not drawn)", "activity change, negative = inhibition": "-26.8%"}
{"smiles": "COc1ccc(OC)c(S(=O)(=O)Nc2ccc(O)c3ccccc23)c1", "Potency": "8.41 µM (active)"}
{"smiles": "N#Cc1cccc(C(=O)N2CCCN(Cc3ccncc3)C(c3ccccc3)CC(=O)NCC2)c1", "note": "(stereo not drawn)", "Potency": "7.5 µM (active)"}
{"smiles": "COc1ccc(-c2cc3c(=O)n(CCNC(=O)c4ccc(N(C)C)cc4)ccn3n2)cc1", "activity change, negative = inhibition": "-7.95%"}
{"smiles": "Cc1ccc(-c2noc(-c3ccc(N4CCCC4)c([N+](=O)[O-])c3)n2)cc1", "activity change, negative = inhibition": "-4.43%"}
{"smiles": "CCOC(=O)C1=C(O)/C(=C/c2cc(C)n(-c3ccccc3)c2C)N=C1C", "activity change, negative = inhibition": "-4.25%"}
{"smiles": "Cc1nn2c(c1-c1ccccc1-c1ccccc1)N(CCC(C)C)CCC2", "Potency": "0.243 µM (active)"}
{"smiles": "CC(C(=O)N1CCCN(c2cc(-c3ccc(Cl)cc3)[nH]n2)CC1)c1ccccc1", "note": "(stereo not drawn)", "activity change, negative = inhibition": "-15.7%"}
{"smiles": "CCc1cccc(-n2c(=O)c3cccnc3n2CC(=O)Nc2ccc(F)c(C)c2)c1", "Potency": "2.66 µM (active)"}
{"smiles": "CCCNc1c(NC(=O)COc2ccc(Cl)cc2)c(=O)oc2ccccc12", "activity change, negative = inhibition": "-24.5%"}
{"smiles": "COc1ccccc1N1CCN(C[C@@H]2C=C(C)[C@H](Cc3nnc(-c4cncn4C)o3)C[C@H]2C(C)C)CC1", "Potency": "10.6 µM (active)"}
{"smiles": "COc1cccc(-c2c(C#N)c(N)nc3c2c(C)nn3-c2ccccc2)c1O", "Potency": "1.5 µM (active)"}
{"smiles": "O=C1Nc2ccccc2CC12CCCCN2Cc1ccc(C(F)(F)F)cc1", "note": "(stereo not drawn)", "activity change, negative = inhibition": "10.3%"}
{"smiles": "CC(Sc1nc2ccccc2c(=O)n1C)C(=O)N(C)C1CCCCC1", "note": "(stereo not drawn)", "Potency": "5.31 µM (active)"}
{"smiles": "COc1ccc(-c2noc([C@@H]3CCCN3C(=O)CCCc3ccccc3)n2)cc1", "activity change, negative = inhibition": "1.4%"}
{"smiles": "Cc1ccc(Cl)cc1NC(=O)c1cc(S(=O)(=O)N2CCOCC2)cn1C", "activity change, negative = inhibition": "-14.4%"}
{"smiles": "COc1cc(Nc2ncncc2-c2nc(-c3ccccc3)no2)cc(OC)c1OC", "activity change, negative = inhibition": "-9.59%"}
{"smiles": "CCOc1ccccc1C1c2[nH]c3ccccc3c2C[C@H]2C(=O)N(C3CCN(Cc4ccccc4)CC3)CC(=O)N12", "note": "(stereo partly drawn)", "Potency": "2.37 µM (active)"}
{"smiles": "CCN(CC)C(=O)C(C)[C@@H]1CC[C@@]2(C)CC[C@H](NC(=O)c3cnccn3)[C@@H](C)[C@@H]2[C@H]1O", "note": "(stereo partly drawn)", "activity change, negative = inhibition": "-37% [at 43.1 µM]"}
{"smiles": "COc1ccc2[nH]c(C)c(CCN(Cc3cccs3)C(=S)Nc3ccccc3)c2c1", "Potency": "2.66 µM (active)"}
{"smiles": "COc1nc2c(cc1CNC(=O)C(C)(C)OC)C(=O)N(CCc1ccccn1)C2", "activity change, negative = inhibition": "42.1%"}
{"smiles": "Oc1c(C(Nc2ccccn2)c2ccccc2F)ccc2cccnc12", "note": "(stereo not drawn)", "Potency": "9.44 µM (active)"}
{"smiles": "Cc1ccc(-c2nc(CN3CCCC3=O)no2)cc1", "activity change, negative = inhibition": "6.01%"}
{"smiles": "COC1CN(c2ccc(C)cc2)C12CCN(C(=O)CCc1nc3ccccc3s1)CC2", "note": "(stereo not drawn)", "Potency": "10.6 µM (active)"}
{"smiles": "CC(C)c1ccc(-c2noc(SCC(=O)N(C)c3ccc(F)cc3)n2)cc1", "Potency": "0.944 µM (active)"}
{"smiles": "CCOC(=O)c1nc2cc3n(c(CC(C)C)c-2c1C)CC(C)=C3C", "Potency": "7.5 µM (active)"}
{"smiles": "COc1ccccc1NC(=O)C(=O)NCCc1csc(-c2cccc(F)c2)n1", "activity change, negative = inhibition": "17.3%"}
{"smiles": "Cc1ccc(C)c(-c2cc3c(=O)n(CCNC(=O)c4cccc(F)c4)ccn3n2)c1", "activity change, negative = inhibition": "-22.4%"}
{"smiles": "COc1ccc(C(C(=O)Nc2ccc(C(C)C)cc2)N(Cc2ccco2)C(=O)CC2NC(=O)NC2=O)cc1", "note": "(stereo not drawn)", "Potency": "6.68 µM (active)"}
{"smiles": "Cc1ccc(S(=O)(=O)N2CCC(C(=O)NC3CCCC3)CC2)cc1Cl", "activity change, negative = inhibition": "-26.1%"}
{"smiles": "O=C(COc1ccccc1)N1CCCC(n2cc(-c3nc(C4CC4)no3)nn2)C1", "note": "(stereo not drawn)", "activity change, negative = inhibition": "-15.8%"}
{"smiles": "COc1cc(F)ccc1-c1nc(-c2c(C)noc2C)cc2[nH]c(C)cc12", "activity change, negative = inhibition": "-24.1% [at 43.1 µM]"}
{"smiles": "Cc1cc(F)ccc1NC(=O)Cn1c(=O)ccc2cc(S(=O)(=O)N3CCC(C)CC3)ccc21", "activity change, negative = inhibition": "1.53%"}
{"smiles": "N/C(=N\\OC(=O)c1cccc(F)c1)c1ccccn1", "activity change, negative = inhibition": "-27.5%"}
{"smiles": "CN(C)c1cc[n+](Cc2ccccc2)cc1", "Potency": "10.6 µM (active)"}
